According to PMC7826789 (International Journal of Molecular Sciences, 2021):

Assays:
Details in all cases: Compound Concentration (nM):1000
ERK4 = system: T1, ERK4
T1 construct: gene MAPK4

ERK5 = system: T2, ERK5
T2 construct: gene MAPK7

ERK8 = system: T3, ERK8
T3 construct: gene MAPK15

ERN1 = system: ERN1
FAK = system: T4, FAK
T4 construct: gene PTK2

FER = system: FER
FES = system: FES
FGFR1 = system: FGFR1
FGFR2 = system: FGFR2
FGFR3(G697C) = system: FGFR3(G697C)
FGFR3 = system: FGFR3
FGFR4 = system: FGFR4
FGR = system: FGR
FLT1 = system: FLT1
FLT3(D835H) = system: FLT3(D835H)
FLT3(D835V) = system: FLT3(D835V)
FLT3(D835Y) = system: FLT3(D835Y)
FLT3(ITD) = system: FLT3(ITD)
FLT3(ITD,D835V) = system: FLT3(ITD,D835V)
FLT3(ITD,F691L) = system: FLT3(ITD,F691L)
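Note: KINOMEscan scanMAX binding as percent activity remaining versus control; lower means stronger binding.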

| SMILES | Percent Control (ERK4) [%] | Percent Control (ERK5) [%] | Percent Control (ERK8) [%] | Percent Control (ERN1) [%] | Percent Control (FAK) [%] | Percent Control (FER) [%] | Percent Control (FES) [%] | Percent Control (FGFR1) [%] | Percent Control (FGFR2) [%] | Percent Control (FGFR3(G697C)) [%] | Percent Control (FGFR3) [%] | Percent Control (FGFR4) [%] | Percent Control (FGR) [%] | Percent Control (FLT1) [%] | Percent Control (FLT3(D835H)) [%] | Percent Control (FLT3(D835V)) [%] | Percent Control (FLT3(D835Y)) [%] | Percent Control (FLT3(ITD)) [%] | Percent Control (FLT3(ITD,D835V)) [%] | Percent Control (FLT3(ITD,F691L)) [%] |
| --- | --- | --- | --- | --- | --- | --- | --- | --- | --- | --- | --- | --- | --- | --- | --- | --- | --- | --- | --- | --- |
| CCS(=O)(=O)c1ccc(OC)c(Nc2ncc(-c3cccc(OC)c3)o2)c1 [GW580509X] | 100 | 100 | 100 | 76 | 100 | 100 | 100 | 39 | 58 | 31 | 44 | 100 | 41 | 54 | 0.5 | 0 | 42 | 8.2 | 0 | 30 |
| COc1ccc(COc2ccc(Cc3cnc(N)nc3N)cc2OC)cc1 [GW632580X] | 100 | 100 | 100 | 88 | 100 | 81 | 82 | 67 | 99 | 89 | 95 | 98 | 81 | 98 | 100 | 100 | 81 | 87 | 100 | 99 |
| COc1cc(N2CCN(C(C)C)CC2)ccc1Nc1nc(Nc2ccc(F)cc2C(=O)NC[C@@H](O)CO)c2cc[nH]c2n1 [GSK1392956A] | 100 | 99 | 100 | 43 | 4.5 | 43 | 58 | 100 | 97 | 98 | 97 | 95 | 81 | 94 | 100 | 69 | 68 | 88 | 79 | 40 |
| Cl.c1ccc(Cc2nc3ccc(Nc4ncnc5ccccc45)cc3[nH]2)cc1 [GR269666A] | 100 | 100 | 92 | 93 | 100 | 88 | 100 | 100 | 100 | 100 | 100 | 100 | 100 | 100 | 100 | 83 | 97 | 100 | 100 | 100 |
| COc1ccc2cc(-c3c(-c4ccncc4)nc(-c4ccc(S(C)(=O)=O)cc4C)n3C)ccc2c1 [SB-633825] | 74 | 89 | 100 | 74 | 85 | 77 | 81 | 73 | 73 | 86 | 76 | 85 | 63 | 100 | 79 | 74 | 99 | 100 | 80 | 81 |
| CCn1c(-c2nonc2N)nc2c(C#CC(C)(C)O)nc(OCCNC)cc21.Cl [GSK949675] | 100 | 100 | 100 | 100 | 100 | 100 | 100 | 100 | 100 | 100 | 100 | 100 | 100 | 100 | 43 | 83 | 30 | 100 | 100 | 22 |
| COc1ccccc1-c1cc(/C=C2\C(=O)Nc3ncc(Br)cc32)cc(Br)c1O [GW442130X] | 100 | 100 | 100 | 100 | 97 | 100 | 100 | 100 | 100 | 100 | 100 | 100 | 100 | 100 | 86 | 73 | 40 | 100 | 92 | 100 |
| Cl.O=C(Nc1ccc(Oc2ccc3[nH]c(NC(=O)c4ccco4)nc3c2)cc1)Nc1cc(C(F)(F)F)ccc1F [GW683134A] | 100 | 100 | 34 | 89 | 100 | 92 | 100 | 64 | 36 | 69 | 84 | 100 | 91 | 3.2 | 0.4 | 13 | 9.8 | 3.7 | 96 | 39 |
| NS(=O)(=O)c1ccc(N/N=C2\C(=O)Nc3ccc(C(=O)NCCc4c[nH]cn4)cc32)cc1 [GW300660X] | 100 | 100 | 18 | 82 | 100 | 100 | 100 | 100 | 100 | 100 | 100 | 100 | 100 | 100 | 52 | 0.8 | 62 | 80 | 1.8 | 4.1 |
| CN1CCN(C(=O)c2ccc(NC(=O)Nc3ccc(N(C)c4ccnc(Nc5ccc(CS(C)(=O)=O)cc5)n4)cc3)cc2)CC1.Cl [GW830263A] | 100 | 100 | 25 | 25 | 36 | 46 | 67 | 100 | 99 | 100 | 100 | 100 | 57 | 0.4 | 0.8 | 1.2 | 5.3 | 0.3 | 8.9 | 6.8 |
| COc1cc(C)c(N(C)C(=O)CN(C)C)cc1Nc1nc(Nc2cccc(F)c2C(N)=O)c2cc[nH]c2n1 [GSK2219385] | 92 | 100 | 95 | 100 | 100 | 91 | 97 | 100 | 82 | 88 | 78 | 96 | 100 | 96 | 85 | 76 | 91 | 82 | 88 | 100 |
| CN(C)CCNC(=O)Nc1ccc(N(C)c2ccnc(Nc3ccc(CS(C)(=O)=O)cc3)n2)cc1.Cl [GW830900A] | 93 | 100 | 78 | 72 | 49 | 100 | 100 | 100 | 94 | 100 | 100 | 100 | 100 | 61 | 32 | 6.3 | 35 | 8.3 | 22 | 19 |
| C[C@@H](Oc1cc(-n2cnc3ccc(OC4CCN(C)CC4)cc32)sc1C(N)=O)c1ccccc1Cl [GSK579289A] | 98 | 96 | 100 | 55 | 50 | 100 | 85 | 67 | 89 | 61 | 86 | 79 | 91 | 75 | 9.4 | 0 | 38 | 38 | 15 | 8.2 |
| COc1ccc2c(-c3ccnc(Nc4cccc(OC(F)(F)F)c4)n3)cnn2n1 [GW810372X] | 100 | 100 | 3.6 | 100 | 100 | 100 | 100 | 91 | 100 | 75 | 100 | 100 | 96 | 73 | 0 | 46 | 55 | 49 | 65 | 89 |
| COc1ccc2[nH]c3c4[nH]c5ccc(OC)cc5c4c4c(c3c2c1)C(=O)NC4=O [GW296115X] | 74 | 69 | 58 | 93 | 85 | 58 | 86 | 100 | 88 | 100 | 93 | 85 | 68 | 79 | 12 | 4 | 16 | 2.1 | 0 | 3.6 |
| O=C1Nc2ccc(C(=O)c3ccco3)cc2C1=Cc1cc(Cl)c(O)c(Cl)c1 [GW406108X] | 100 | 100 | 100 | 66 | 100 | 100 | 99 | 100 | 75 | 100 | 78 | 100 | 81 | 57 | 18 | 2.2 | 15 | 47 | 12 | 29 |
| Cc1cc(O)cc(C)c1/C=C/c1cncc(C(N)=O)c1 [GW435821X] | 100 | 100 | 100 | 82 | 100 | 98 | 100 | 92 | 100 | 100 | 100 | 100 | 64 | 100 | 77 | 31 | 75 | 100 | 100 | 100 |
| NS(=O)(=O)c1ccc(Nc2ncc(-c3ccccc3)o2)cc1 [GW572399X] | 100 | 100 | 28 | 100 | 100 | 100 | 100 | 100 | 100 | 100 | 100 | 100 | 98 | 100 | 70 | 8.5 | 80 | 53 | 29 | 42 |
| COc1cccc(-n2ncc3c(N/N=C/c4ccncc4)ncnc32)c1 [GW784752X] | 58 | 100 | 17 | 72 | 100 | 100 | 100 | 87 | 100 | 92 | 100 | 100 | 72 | 100 | 22 | 4 | 48 | 67 | 10 | 55 |
| COC(=O)Nc1nc2ccc(Oc3ccc(NC(=O)Nc4cc(C(F)(F)F)ccc4F)cc3)cc2s1.Cl [GW693917A] | 95 | 100 | 8.5 | 56 | 92 | 100 | 88 | 51 | 30 | 59 | 70 | 91 | 71 | 3 | 2.3 | 13 | 24 | 4.3 | 83 | 44 |
| Nc1ncnc2occ(-c3ccc(NC(=O)Nc4cc(C(F)(F)F)ccc4F)cc3)c12 [GW770249X] | 100 | 100 | 2.4 | 88 | 9.7 | 87 | 100 | 32 | 31 | 78 | 77 | 69 | 100 | 2.9 | 0.9 | 4.1 | 11 | 2.9 | 52 | 27 |
